Data reported in PubChem BioAssay (NCATS).
Results filed as inconclusive are left out. A call without a number means that no potency is given here. Activity calls are given as the source filed them. The call rests on the fitted dose curve; in most records, active means well fitted inhibition curve with a large enough effect; inconclusive means small, poorly fitted or top-dose-only effect; inactive means no such curve, though single readings can be large or run the other way.

experiment: Counterscreen qHTS for small molecule stabilizers of the endoplasmic reticulum resident proteome: GLuc-NoTag assay (AID 1508627); conditions: Gaussia luciferase NoTag secretion counterscreen, luminescence, thapsigargin 100 nM for final 4 h; series mostly up to 76.4 µM
Excerpt: Assay Provider: Brandon K. Harvey Ph.D.
National Institute on Drug Abuse, National Institutes of Health, Baltimore, MD
Endoplasmic reticulum (ER) dysregulation is associated with human pathologies including neurodegenerative, cardiovascular, muscular, and diabetic conditions. Maintenance of ER calcium is critical for functions of the ER and its depletion can lead to loss of ER resident proteins, in a process termed exodosis. Therapeutic compounds capable of attenuating the redistribution of ER proteins under pathological conditions may slow or stop disease progression. To identify such compounds, we performed a quantitative high-throughput screen (qHTS) using the SERCaMP assay, which monitors secretion of ER resident proteins triggered by calcium depletion.
SERCaMP was initially developed as a reporter of ER calcium homeostasis using a Gaussia luciferase with a modified signal peptide and carboxy-terminus (GLuc-SERCaMP), modifications that confer secretion of the reporter in response to ER calcium depletion (Henderson et al., 2014). The assay was used to screen 9,501 compounds, including a collection of drugs approved by the FDA (US), EMA (EU), NHI (Japan), and HC (Canada) regulatory agencies (Huang et al., 2011). Since the SERCaMP reporter reflects the exodosis phenomenon (Trychta et al., 2018a), compounds identified in the screen have the potential to prevent exodosis by different mechanisms such as stabilizing ER calcium or augmenting ERS retrieval.
1. Henderson, M.J., Wires, E.S., Trychta, K.A., Richie, C.T., and Harvey, B.K. (2014). SERCaMP: a carboxy-terminal protein modification that enables monitoring of ER calcium homeostasis. Mol Biol Cell 25, 2828-2839.
2. Huang, R., Southall, N., Wang, Y., Yasgar, A., Shinn, P., Jadhav, A., Nguyen, D.T., and Austin, C.P. (2011). The NCGC pharmaceutical collection: a comprehensive resource of clinically approved drugs enabling repurposing and chemical genomics. Sci Transl Med 3, 80ps16.
3. Trychta, K.A., Back, S., Henderson, M.J., and Harvey, B.K. (2018a). KDEL Receptors Are Differentially Regulated to Maintain the ER Proteome under Calcium Deficiency. Cell Rep 25, 1829-1840 e1826.
SEQUENCE No. (1, 2, 3, etc.); […] (e.g., Cells, Incubation, Reagent, etc.); VALUE and DESCRIPTION.
1; Reagent; 5 uL; 1000 SH-SY5Y cells per wells
3; Compound; 23 nL; Control inhibitor / compound library
5; Reagent; 100 nM; Thapsigargin
7; Reagent; 1 uL; 0.5x coelenterazine
8; Detection; Luminescence; ViewLux imaging system
NOTES (numbers refer to sequence above)
1; SH-SY5Y human neuroblastoma cells stably expressing the constitutively secreted GLuc (SH-SY5Y-GLuc-NoTag) cells were seeded in 1,536 well white tissue culture treated plates (Corning, Cat# 7464) in DMEM-high glucose-sodium pyruvate (ThermoFisher Scientific, Cat #10569) supplemented with 10% bovine growth serum (Hyclone), 10 U/ml penicillin (Gibco), 10 ug/ml streptomycin (Gibco), and 20 mM HEPES.
2; Assay plates were incubated for 5 hour at 37C in a humidified incubator containing 5% CO2.
4; Cells were then incubated for 19 hours at 37C, 5% CO2.
5; Thapsigargin was added at 100 nM to deplete ER calcium stores.
6; Cells were incubated for 4 hour (37 °C, 5% CO2)
7; Gaussia luciferase in the medium was measured by adding 1 ul of 0.5x coelenterazine (final concentration 0.07x) prepared in Gaussia Luciferase Glow Assay Buffer (Pierce), without addition of the Cell Lysis Buffer Reagent.
8; Luminescence was measured using a ViewLux CCD imaging system (Perkin Elmer) equipped with clear filters. […] The same controls were also used for the calculation of the Z' factor, a measure of assay quality control, as previously described (Zhang et al., 1999). For the initial validation of activity in the SERCaMP assays, hits from the primary screen were assayed again at 11-concentrations (1.3 nM - 76.6 uM). SH-SY5Y-GLuc-SERCaMP cells were assayed for ER Ca2+ depletion as outlined above.
1. Zhang, J.H., Chung, T.D., and Oldenburg, K.R. (1999). […]
Potency means the concentration at half of the fitted maximal effect.

Row | Compound | Potency | activity change, negative = inhibition
1 | COCCn1c(=O)c(CCc2ccccc2)nc2cnc(OC)nc21 | inactive | –
2 | N#CCCn1c(=O)c(-c2ccc(Cl)cc2)nc2cnc(OCc3ccccc3)nc21 | inactive | –
3 | CCNc1ncc2nc(CCc3ccccc3)c(=O)n(-c3ccccc3)c2n1 | inactive | –
4 | COc1ccc(Oc2ncc3nc(-c4cc(F)cc(F)c4)c(=O)n(CCC#N)c3n2)cc1 | inactive | –
5 | O=c1c(-c2cccs2)nc2cnc(N3CCNCC3)nc2n1-c1ccccc1 | inactive | –
6 | Cc1cccc(CNc2ncnc3ccc(-c4ccccc4CN(C)C)cc23)c1 | 0.447 µM (active) | –
7 | O=c1cnc2cnc(N3CCNCC3)nc2n1Cc1ccc(F)cc1 | inactive | –
8 | COc1ccccc1CNc1ncnc2ccc(-c3ccccc3CN(C)C)cc12 | inactive | –
9 | Cc1ccccc1-c1nc(N2CCNCC2)c2ccccc2n1 | inactive | –
10 | COc1ccc(Oc2ncc3nc(CCc4ccccc4)c(=O)n(C[C@H]4CCCO4)c3n2)cc1 | inactive | –
11 | CN(C)c1ncc2nc(CCc3ccccc3)c(=O)n(C[C@H]3CCCO3)c2n1 | inactive | –
12 | CCCCCCCCCCCCc1ccccc1O | inactive | –
13 | OC[C@H]1NC[C@@H](O)[C@@H](O)[C@@H]1O | inactive | –
14 | FC(F)(F)c1ccccc1-c1nc(NC2CCNCC2)c2ccccc2n1 | inactive | –
15 | CN(C)c1ccc(-c2nccc(NCCN3CCOCC3)n2)cc1 | inactive | –
16 | COc1cccc(-c2nc(N3CCN(C)CC3)c3ccccc3n2)c1 | inactive | –
17 | COc1ccc(-n2c(=O)c(-c3ccccc3)nc3cnc(N4CCN(C)CC4)nc32)cc1 | inactive | –
18 | O=c1c(CCc2ccccc2)nc2cnc(N3CCNCC3)nc2n1C1CC1 | inactive | –
19 | Cn1c(=O)c(CCc2ccccc2)nc2cnc(OCc3ccccc3)nc21 | inactive | –
20 | COCCn1c(=O)c(CCc2ccccc2)nc2cnc(N3CCN(C)CC3)nc21 | inactive | –

Row | Compound | Potency | activity change, negative = inhibition
21 | COc1ccc(-n2c(=O)c(-c3cccc(C#N)c3)nc3cnc(N4CCNCC4)nc32)cc1 | inactive | –
22 | Cc1nc2cnc(N3CCN(C)CC3)nc2n(Cc2ccc(F)cc2)c1=O | inactive | –
23 | COCCn1c(=O)c(CCc2ccccc2)nc2cnc(N3CCNCC3)nc21 | inactive | –
24 | COc1cccc(Cn2c(=O)c(C)nc3cnc(N4CCNCC4)nc32)c1 | 28.2 µM (active) | –
25 | Cc1nc2cnc(N3CCNCC3)nc2n(Cc2ccc(F)cc2)c1=O | inactive | –
26 | COc1ccc(-c2nc3cnc(N4CCNCC4)nc3n(-c3ccccc3)c2=O)cc1 | inactive | –
27 | COc1cc(OC)cc(C(=O)N2CCN(Cc3ccccc3C(F)(F)F)CC2)c1 | inactive | –
28 | COc1ccccc1-c1cncnc1NCCN1CCOCC1 | inactive | –
29 | COc1ccc(Oc2ncc3nc(-c4ccccc4)c(=O)n(C4CC4)c3n2)cc1 | inactive | –
30 | COc1cccc(CN2CCN(C(=O)c3ccc(-c4ccccc4)cc3)CC2)c1 | inactive | –
31 | COc1ncc2nc(CCc3ccccc3)c(=O)n(C3CC3)c2n1 | inactive | –
32 | COCCn1c(=O)c(-c2ccc(Cl)cc2)nc2cnc(OC)nc21 | inactive | –
33 | COc1cc(CN2CCN(C(=O)c3ccc(-c4ccccc4)cc3)CC2)cc(OC)c1OC | inactive | –
34 | C1CCC[C@H]2CCCN3CC[C@H](CCCCCC[C@@H]4CCCN5CC[C@H](CC1)OC45)OC23 | – | 16.2% [at 9.46 µM] (inactive)
35 | COc1cccc(-c2ccc3ncnc(N4CCN(C)CC4)c3c2)c1 | 35.5 µM (active) | –
36 | COCCn1c(=O)c(-c2ccccc2)nc2cnc(N3CCNCC3)nc21 | inactive | –
37 | COCCn1c(=O)c(-c2ccc(F)cc2)nc2cnc(OCc3ccccc3)nc21 | inactive | –
38 | COc1c2c(c(C(=O)/C=C/C(C)=C/c3ccccc3)c3c1OCO3)CCN(C)C2 | inactive | –
39 | COc1ccc(-c2nc3cnc(N4CCNCC4)nc3n(-c3ccc(OC)cc3)c2=O)cc1 | inactive | –
40 | CN1CCN(c2ncnc3ccc(-c4ccccc4C#N)cc23)CC1 | inactive | –
